Source: PubChem BioAssay
Activity calls are given as the source filed them. No rule for the calls is given here.

experiment: activators of macrophage pro-inflammatory response, cell-based, murine, luminescence (AID 652131); details: murine macrophage pro-inflammatory reporter, hits give high values; also: test concentration not given here

z-score, inactive:
COc1ccc(Nc2ncc(-c3ccccc3)o2)cc1OC 4.21
Fc1ccc(-c2nc3n(c2-c2ccncc2)CCS3)cc1 2.76
CCn1c(-c2nonc2N)nc2cnc(Oc3cccc(NC(=O)c4ccc(OCCN5CCOCC5)cc4)c3)cc21 1.15
Cc1ccc(O)cc1Nc1ccnc2ccc(S(C)(=O)=O)cc12 0.671
CN(C)c1cc2c(Nc3ccc4c(cnn4Cc4ccccc4)c3)ncnc2cn1 -0.608
Cc1ccc2c(-c3ccnc(Nc4ccc5c(c4)OCCO5)n3)c(-c3ccc(C(F)(F)F)cc3)nn2n1 0.821
Cc1ccc(NC(=O)c2ccoc2)cc1-c1ccc(C(=O)NCC2CC2)cc1 -0.057
O=C(Nc1n[nH]c2cc(-c3cc(F)ccc3F)ccc12)C1CC1 0.317
NC(=O)c1ccc(-c2nc(-c3ccc4c(c3)OCO4)c(-c3ccccn3)[nH]2)cc1 5.36
CN(C)c1cc2c(Nc3ccc4nc(Cc5ccccc5)[nH]c4c3)ncnc2cn1 0.922
Cc1ccc(C(=O)NC2CCC2)cc1-c1ccc(C(=O)NCC2CC2)cc1 -0.285
CCNC(=O)O[C@H]1CN[C@H](C#Cc2cc3ncnc(Nc4ccc(OCc5cccc(F)c5)c(Cl)c4)c3s2)C1 -0.875
COc1cc2ncn(-c3cc(O[C@H](C)c4ccccc4Cl)c(C(N)=O)s3)c2cc1OC -1.16
Clc1ccc(CNc2nccc(-c3cnn4ncccc34)n2)cc1 -1.14
